An excerpt weighted towards active compounds, which were near 2.4% of everything screened.
POLK inh – qHTS for Inhibitors of Polymerase Kappa. DNA polymerase kappa (Homo sapiens), Q9UBT6. purified Pol kappa, fluorescent DNA synthesis assay, 10 min. Potency, µM (top dose mostly 107 µM), without a hit: at the top dose activity, negative = inhibition, hits mostly inhibitors. actives 0.53% (n = 400,000). AID 588579, 2011; further: on the % scale 0 is the no-effect control and ±100 the full control effect
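First, compounds were pin-transferred onto 10 nM Pol kappa. After 15 min at room temperature, substrate was added to 50 nM final. Fluorescence was then measured kinetically at 0 and 10 min.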
POLH inh – qHTS for Inhibitors of Polymerase Eta; DNA polymerase eta (Homo sapiens), Q9Y253; recombinant Pol eta, fluorescent DNA replication assay; Potency, µM (top dose mostly 114 µM), for inactives: at the highest dose activity change, negative = inhibition, usual class: inhibitors; actives 1.2% (n = 390,000); AID 588591, 2011; further: on the % scale 0 is the no-effect control and ±100 the full control effect
Target sequence (Q9Y253 whole entry, looked up): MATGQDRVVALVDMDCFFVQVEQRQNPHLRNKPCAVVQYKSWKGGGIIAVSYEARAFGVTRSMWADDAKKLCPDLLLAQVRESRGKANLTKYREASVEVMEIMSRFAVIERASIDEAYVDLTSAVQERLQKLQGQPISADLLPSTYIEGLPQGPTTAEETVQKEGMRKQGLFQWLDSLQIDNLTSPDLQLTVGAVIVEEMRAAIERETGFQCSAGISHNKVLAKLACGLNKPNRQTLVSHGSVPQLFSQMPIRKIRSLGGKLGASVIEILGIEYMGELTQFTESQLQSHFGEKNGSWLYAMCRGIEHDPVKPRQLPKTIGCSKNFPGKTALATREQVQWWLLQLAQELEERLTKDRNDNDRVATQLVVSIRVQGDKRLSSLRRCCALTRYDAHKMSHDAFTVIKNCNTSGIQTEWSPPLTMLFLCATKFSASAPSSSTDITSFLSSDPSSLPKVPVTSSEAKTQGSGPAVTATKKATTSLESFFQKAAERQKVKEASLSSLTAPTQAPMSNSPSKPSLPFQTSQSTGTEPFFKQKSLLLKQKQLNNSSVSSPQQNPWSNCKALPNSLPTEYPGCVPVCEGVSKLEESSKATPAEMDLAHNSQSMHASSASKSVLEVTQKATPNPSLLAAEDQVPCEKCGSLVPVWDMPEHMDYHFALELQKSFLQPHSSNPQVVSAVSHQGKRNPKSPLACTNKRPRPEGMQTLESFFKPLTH
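Pol eta at 10 nM preincubated with compounds 15 min at room temperature; reaction started with fluorescent substrate (50 nM final) and read kinetically at 0 and 10 min.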
FEN1 inhibitor – qHTS Assay for the Inhibitors of Human Flap endonuclease 1 (FEN1). AID 588795, 2011. actives 0.35% (n = 390,000). P39748. Recombinant FEN1 flap cleavage, fluorescence, 15 min. Potency, µM (doses to about 114 µM), for the others: at the highest dose activity change, negative = inhibition, usual class: inhibitors; further: on the % scale 0 is the no-effect control and ±100 the full control effect; nearly all actives have a fitted effect of over 65% in size
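Potency values derive from four-parameter Hill fits of normalized qHTS data. The reaction used 10 nM FEN1 preincubated 15 min at room temperature with compound, then 50 nM DNA substrate, read at 0 and 15 min.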
POLB inh – qHTS Assay for Inhibitors of DNA Polymerase Beta. Pol beta primer extension/strand displacement, fluorescence kinetic. P06746. actives 1.3% (n = 340,000). AID 485314, 2010. Potency, µM (highest dose often 114 µM), inactives show at the top dose activity change, negative = inhibition, actives largely listed as inhibitors; further: on the % scale 0 is the no-effect control and ±100 the full control effect
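Pol beta (10 nM) was preincubated with compound for 15 min at room temperature. The reaction was then started with 50 nM substrate and read immediately and after a further 10 min at room temperature.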
WRN helicase inh – qHTS for Inhibitors of WRN Helicase. actives 0.46% (n = 360,000). AID 651768, 2012. WRN helicase unwinding, fluorescent forked duplex, kinetic. Potency, µM (highest dose often 114 µM), inactives show at the highest dose activity change, negative = inhibition, actives largely listed as inhibitors. Bifunctional 3'-5' exonuclease/ATP-dependent helicase WRN (Homo sapiens), Q14191; further: on the % scale 0 is the no-effect control and ±100 the full control effect; nearly all actives have a fitted effect of over 55% in size
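WRN at 20 nM final was preincubated with compound for 15 min at room temperature; reaction started with 100 nM forked duplex oligonucleotide carrying fluorophore and quencher plus 2 mM ATP (final). Unwinding followed kinetically by red fluorescence (ex 525/em 598 nm).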
Pol iota inh – qHTS for Inhibitors of Polymerase Iota; Potency, µM (titrated, usually from 115 µM), without a hit: at the highest dose activity, negative = inhibition, usual class: inhibitors; actives 1% (n = 390,000); AID 588590, 2011; Pol iota fluorescent replication assay, 10 min
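Fluorescent replication assay read twice, at 0 min and 10 min after adding 50 nM (final) substrate. Enzyme (10 nM) and compounds were first incubated 15 min at room temperature; enzyme-free buffer wells were negative controls.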
Starred values were filed as active, the others as inactive; ? = inconclusive; nt = not tested or not shown; ! = a repeat was not active; [ ] = another dose, or the depositor's remark. The call rests on the fitted dose curve; in most records, active means well fitted curve in the direction sought with a large enough effect; inconclusive means small, poorly fitted or top-dose-only effect, or another doubt; inactive means no such curve, though single readings can be large; an effect the other way counts as inactive or inconclusive. Potency means the concentration at half of the fitted maximal effect.

SMILES	POLK inh	POLH inh	FEN1 inhibitor	POLB inh	WRN helicase inh	Pol iota inh
O=C(N/N=C/c1c[nH]c2ccccc12)c1cccc(O)c1	-5%[60.1 µM]	-19%	-22%	-9%	-3%	12%
CC(=O)c1ccc(NC(=O)CSc2ccc(-c3sc(C)nc3C)nn2)cc1	-18%	-7%	-7%	20µM*	2%	?
Cc1nn2c(=O)cc(COc3ccc(/C=C(\C#N)C(=O)Nc4ccccc4)cc3Cl)nc2s1	-13%	-22%	7%	?	nt	?
CCCC(=O)Nc1ccc(C(=O)NNC(=O)COc2ccc(Br)c(C)c2)cc1	-2%	?	-8%	50µM*	-9%	-25%
Cc1csc(NCC(=O)c2c(C)[nH]c3ccccc23)n1	-2%	nt	-15%	nt	nt	-5%
CC(C)CCCC(C)CCCC(C)CCCC(C)C(=O)O (stereo not given)	30µM*	nt	nt	nt	nt	nt
O=c1[nH]c2cc3c(cc2cc1CN(Cc1cccs1)Cc1nnnn1Cc1ccco1)OCCO3	25µM*	18µM*	-9%	32µM*	?	?
CCOc1ccc(/C=C/c2ccnc3ccccc23)cc1OCC	-10%	nt	-24%	nt	nt	?
O=C1ON=C(c2ccccc2)/C1=C/c1ccccc1	12%	0%	35%	8%	-3%	-8%
O=C(Nc1ccccc1)c1ccccc1O	-7%	-11%	4%	0%	-1%	-9%
O=C(O)c1ccc2c3n(nc2c1)-c1ccc(Cl)cc1CO3	32µM*	4%	-20%	20µM*	-17%	16µM*
COc1ccc2c(=O)c(C)c(-c3ccccc3)oc2c1CN(C)C	3%[19.4 µM]	nt	nt	nt	nt	nt
Nc1ccc(C(=O)Nc2ccc(Nc3ccncc3)cc2)cc1	-26%	5%	-8%	32µM*	2%	?
CCN(CC)c1ccc(C=C2C(=O)OC(c3ccccc3)OC2=O)cc1 (stereo not given)	-11%	?	-3%	12%	50µM*	34%
Cc1ccc(CNC(=O)CN2C(=O)C3(SCC(=O)N3c3cc(C)cc(C)c3)c3ccccc32)cc1 (stereo not given)	-8%	-12%	-13%	-3%	nt	-15%
O=C1OC2(CCCCC2)CC2=C1C1O[C@](c3ccsc3)(Cc3c1ccc1ccccc31)O2	nt	nt	nt	10µM*	nt	nt
COc1c2c(c(CCC(=O)O)c3c1C=CC(C)(C)O3)OC(C)(C)C=C2	-29%	18µM*	21%	nt	-16%	?
Cc1nc(-c2ccc(C)c(S(=O)(=O)N3CCC(C(=O)NCc4ccc(F)cc4)CC3)c2)no1	-11%[60.1 µM]	-17%	14%	-1%	nt	-11%
Cc1c(C)n(CCC(=O)O)c2ccccc12	-7%	-7%	16%	0%	3%	45%
Cn1c(=O)c(C#N)c(-c2ccc(F)cc2)c2cc(C(=O)c3cc(Cl)cc(Cl)c3O)cnc21	-52%	40µM*	-8%	?	-4%[11.6 µM]	?
COc1cccc(N/N=C/c2cccc(Br)c2O)c1	-2%	-10%	-2%	-23%	-20%	45%
Cc1c(Br)c(O)c(Br)c2sc(=O)oc12	?	?	?	20µM*	-32%	6.3µM*
COc1cc(-c2cccs2)cc(=O)c2c(C)oc(C)c12	-17%	-9%	-31%	14µM*	-14%[57.1 µM]	?
N#Cc1c(-c2cccnc2)c2c([nH]c1=S)CCCC2	2%	-7%	5%	35%	-31%	?
COc1ccc(-c2noc(C3CCCN(C(=O)c4ccc(F)cc4)C3)n2)cc1 (stereo not given)	-10%	-5%	89µM*	1%	12%	38%
SMILES	POLK inh	POLH inh	FEN1 inhibitor	POLB inh	WRN helicase inh	Pol iota inh
Nc1c2c(=O)[nH]c(O)cc2nn1-c1ccccc1	?	50µM*	?	nt	-2%[11.6 µM]	8.9µM*
N#CC1=C2SCN(C3CCCCC3)CN2C(=O)CC1c1ccc(Br)cc1 (stereo not given)	-29%	?	?	?	nt	20µM*
CC(=O)c1cccc(NC(=O)CN2C(=O)c3ccccc3C2=O)c1	-15%	-16%	0%	18%	8%	63%
CCCCc1cc(=O)oc2cc(C)cc(OC(C)C(=O)NC(Cc3c[nH]c4ccc(O)cc34)C(=O)O)c12 (stereo not given)	-21%	0%	1%	-30%	-1%	-20%
O=C1C=C(Nc2ccc(F)cc2)c2ccccc2C1=O	-16%	?	1%	nt	-8%	1%
N[C@@](C(=O)O)(c1ccc(P(=O)(O)O)cc1)C1CC1	-5%[19.4 µM]	nt	nt	nt	nt	nt
CCN1C(=O)CC(C(=O)NC)SC1=Nc1cc(Cl)c(O)c(Cl)c1 (stereo not given)	-9%	1%	-3%	-11%	9%	89µM*
CCOC(=O)c1sc(=S)n(-c2ccccc2)c1C	5%	-22%	-17%	-4%	-12%	2%
CC(=O)Nc1ccc(N(C(=O)Cn2nnc3ccccc32)C(C(=O)NCc2ccccc2)c2ccc(C)cc2)cc1 (stereo not given)	-11%	-2%	-8%	11%	nt	?
Cc1cc(C(=O)N/N=C/c2c3ccccc3cc3ccccc23)n[nH]1	-10%	11%	-16%	25%	?	-5%
CCOC(=O)c1ccc(NC(=O)CSCc2ccco2)cc1	?	?	-17%	?	?	25µM*
COC(=O)CCC(=O)OC1(C)C(=O)C=C2C=C(C3CC3)N(C3CC3)C=C2C1=O (stereo not given)	-16%	-14%	-13%	-11%	6%	14µM*
CCc1ccc(NC(=O)CSc2nc(-c3ccc(C)cc3)nc3c2Cc2c(CO)cnc(C)c2O3)cc1	-5%	?	-4%	50µM*	nt	?
O=S(=O)(NCc1cccs1)c1ccc(Cl)s1	-8%	0%	14%	6%	1%	-2%
COc1cc(C)ccc1OCCOc1cc(C)ccc1Cl	-8%	-27%	-3%	13µM*	4%	5%
C/C(=C\COc1c2ccoc2cc2oc(=O)ccc12)CCC(O)C(C)(C)O (stereo not given)	-11%[60.1 µM]	nt	nt	nt	nt	nt
CCn1c(SCC(=O)N/N=C/C=C\c2ccco2)nc2ccccc21	-31%	?	9%	18µM*	-22%	?
Cc1ccc(C)c2c1NC(C(=O)O)C1CC=CC21 (stereo not given)	3.2µM*	nt	18µM*	nt	nt	11µM*
